# In PubChem BioAssay AID588855 (National Center for Advancing Translational Sciences (NCATS), 2011):
# In all, about 410,000 compounds went through this assay and about 5,000 (1.2%) were called active. About 13% were inconclusive and are not listed. What follows is part of a selection rich in actives, with near analogues and random picks from the rest. Values without a mark were called inactive. The call rests on the fitted dose curve; in most records, active means well fitted inhibition curve with a large enough effect; inconclusive means small, poorly fitted or top-dose-only effect; inactive means no such curve, though single readings can be large or run the other way.
# Test: qHTS for Inhibitors of TGF-b; further: nearly all actives have a fitted effect of over 65% in size
# Details: HepG2 CAGA-GFP TGF-b/SMAD3 reporter, GFP fluorescence, 18 h, TGF-beta stimulated, 500 pg/mL final; series mostly up to 46.1 µM; activity, negative = inhibition: at the top concentration
# Source text: TGF-b is a main component in the TGF-b signaling pathway which plays diverse roles in cellular and development pathways. TGF-b is the mediated by the transcription factors Smads. Although the Smad-dependent pathway is the primary canonical TGF-b signaling node, TGF-b1 can also activate alternative signaling pathways, including those involving MAPK (ERK, JNK and p38). This interaction may mediate or enhance Smad-dependent responses, or can exert Smad-independent effects. The complexity of this signaling cascade allows the TGF-b superfamily to perform unique, overlapping or redundant functions. We believe that targeting the TGF-beta pathway at the Smad-transcription factor level may eliminate the consequences of disrupting the entire pathway and offer specificity without affecting other signaling pathways. Smad3 is the primary transducer of TGF-b's signals and Smad3 regulates many functions attributed to TGF-b signaling. We hypothesize that Smad3 inhibitors will selectively eliminate Smad3-specific TGF-beta signals without undesired off-target effects. We aim to identify Smad3-small molecule antagonists using a quantitative high throughput screening (qHTS) approach.
# A high-throughput assay was developed to screen the NIH Molecular Libraries Small Molecule Repository (MLSMR). This is a cell based assay, where TGF-b is tagged with GFP. A counterscreen is run that looks at cytotoxicity (please see summary AID).
# MH087449NIH Chemical Genomics Center [NCGC]
# NIH Molecular Libraries Probe Centers Network [MLPCN]
# Assay Submitter (PI): Sushil Rane, National Institute of […]
# Suspensions of trypsinized HEPG2 CAGA-GFP cells were dispensed into white, tissue culture-treated, solid 1536-well plates at 5uL/well (1000 cells/well final concentration) in DMEM medium supplemented with 1% FBS. Plates were incubated at 37 degrees C for 2 hours, after which 23 nL of compounds or DMSO were delivered to each well using a pin tool. One uL of recombinant TGF-beta in DMEM (1% FBS) was then dispensed (500 pg/mL final concentration), and plates were incubated at 37 degrees C for 18 hours. The plates were measured on an Acumen eX3 Explorer plate reader for GFP fluorescence (ex488/em500-530). GFP values were calculated by determining the mean GFP fluorescence of individual cells, and compiling these values for each well to determine a total well GFP signal. The %Activity was determined from the corrected fluorescence values. A titration of the known TGF-B inhibitor SB431542 was included to monitor plate performance, while unstimulated HEPG2 (-TGF-B) control wells were used to normalize %Activity of identified inhibitors; unstimulated wells corresponded to 100%Activity (full inhibition), while stimulated cell controls (+DMSO) were used to normalize 0%Activity (no inhibition).
# Concentration-response curves were fitted to the signals arising from the resulting fluorescence. The concentration-effect curves were then classified based on curve quality (r2), response magnitude and degree of measured activity, and compounds were subsequently categorized based on their curve class.
# Potency means the concentration at half of the fitted maximal effect.
Structure (SMILES),Potency,"activity, negative = inhibition [%]"
COc1ccc2nc(N3CCN(C(=O)c4ccc([N+](=O)[O-])o4)CC3)sc2c1,10 µM (active),
CCOc1ccc(N(CC)C(=O)c2noc3c2COc2ccc(C)cc2-3)cc1,,-5.87
O=C(NCCCN1CCOCC1)c1ccc2c(c1)N(Cc1cccc(F)c1)C(=O)c1ccccc1S2,11.2 µM (active),
O=C(c1snnc1-c1ccccc1)N1CCOCC1,,-0.268
c1ccc(CNCc2ccc(CNCc3ccccc3)cc2)cc1,,3.53
CN(C)C(CNC(=O)c1cc2ccccc2o1)c1ccccc1 (stereo not drawn),,-11.8
CN(C)c1cccc2ccccc12,,-13.9
CCN(CC)c1nc(C#N)nc(OC)n1,,-4.06
CN(C(=O)CCN1C(=O)/C(=C/c2ccccc2F)SC1=S)C1CCS(=O)(=O)C1 (stereo not drawn),,-10.2
CCCCOc1ccc(CN2C(=O)C(=O)c3cc(Br)cc(C)c32)cc1OC,10 µM (active),
CC(C)(C)OC(=O)N(Cc1ccco1)S(=O)(=O)c1ccccc1Br,,6.04
Cc1ccc(C=O)cc1Cl,,4.35
Cc1ccc(S(=O)(=O)/N=C2\C=C(NS(=O)(=O)c3ccc(C)cc3)C(=O)c3ccccc32)cc1,11.2 µM (active),
CC(C)c1ccccc1OCC(O)CN(CC(O)COc1cccc2ccccc12)C(C)C (stereo not drawn),15.8 µM (active),
Cc1c(CCO)sc[n+]1CC(=O)c1ccc2ccccc2c1,,-5.47
Cc1oc2ccc(O)c(CN3CCC(C)CC3)c2c1C(=O)Nc1ccccc1,,17.7
CC(C)Oc1cc(F)ccc1-c1cc(C(=O)Nc2ccc(F)cc2)[nH]n1,,6.2
Cc1cccc(NC(=O)Cn2c(C(F)(F)F)nc3ccccc32)c1C,,-19.4
COc1ccccc1OCCNC(=O)c1cc([N+](=O)[O-])cc([N+](=O)[O-])c1,,4.16
OC(Cc1ccc2ccccc2n1)c1ccc(Cl)c(Cl)c1 (stereo not drawn),,8.76
CCOCCCNC(=O)c1c(NC(=O)c2nc(SC)ncc2Cl)sc2c1CCCC2,,11.6
Cc1csc2nc(COC(=O)c3ccc(NC(=O)COc4ccccc4F)cc3)cc(=O)n12,,-17.6
Cc1nnc(N2CCC(C(=O)Nc3ccc(F)cc3)CC2)c2nn(-c3ccc(Cl)cc3)c(C)c12,10 µM (active),

Structure (SMILES),Potency,"activity, negative = inhibition [%]"
CN1c2ccc(Cl)cc2-c2nc(SCC(=O)Nc3cc(F)ccc3F)ncc2S1(=O)=O,,8.76
Cc1c(Cl)cccc1NC(=O)CCS(=O)(=O)c1ccc2c(c1)oc(=O)n2C,,-21.7
COc1cccc2sc(N(CCCN(C)C)C(=O)C(c3ccccc3)c3ccccc3)nc12,12.6 µM (active),
O=C1C[C@@H](c2ccc3ccccc3c2)N1S(=O)(=O)c1ccccc1[N+](=O)[O-],,-8.79
O=C(Nc1nnc(S(=O)(=O)N2CCCCCC2)s1)c1cccc(Br)c1,10 µM (active),
CC1(C)CC(=O)c2cc(C(=O)NCc3ccccc3)c(=O)[nH]c2C1,,2.07
O=S(=O)(c1ccc(C2CCCCC2)cc1)N1CCN(c2ccc(Cl)c(Cl)c2)CC1,,4.43
COC(=O)c1cc(C(=O)N(Cc2ccccc2)c2ccccn2)cc([N+](=O)[O-])c1,,6.92
CCc1ccccc1N(C)C(=O)C1CCCN(c2ncnc3onc(-c4ccc(F)cc4)c23)C1 (stereo not drawn),,-7.58
COc1ccc(-c2nc3sc(CCNC(=O)C(C)(C)C)c(C)n3n2)cc1,,-12.3
COc1cc(OC)c(NC(=O)N2CC3CCCN3c3ccccc32)cc1Cl (stereo not drawn),,-0.149
COc1ccccc1Oc1ccc(S(=O)(=O)Nc2cccnc2)cc1,,9.04
O=[N+]([O-])c1ccc(S(=O)(=O)N2CCN(c3nc(-c4ccccc4)nc4ccccc34)CC2)cc1,,3.85
O=C(CSc1nc(Nc2ccc(F)c(F)c2)c2ccccc2n1)c1ccc(Cl)cc1,,0
CCC(=O)Nc1ccc(Nc2nc(Cl)nc(Nc3ccc(NC(=O)CC)cc3)n2)cc1,,23.4
CCOC(=O)c1c(C)oc2ccc(N(C(=O)c3ccncc3)S(=O)(=O)c3ccc(CC)cc3)cc12,12.6 µM (active),
CCOc1ccc(NC(=O)c2cc(S(=O)(=O)N3CCCC3)c[nH]2)cc1,,-24.4
Cc1cccnc1C(NC(=O)C1CCN(Cc2ccc(Cl)c(Cl)c2)CC1)c1ccc(Cl)cc1 (stereo not drawn),11.2 µM (active),
CC1=C(C(=O)N(C)C)CC(CC(=O)NCCc2ccccn2)C(=O)N1CCC1=CCCCC1 (stereo not drawn),,8.09
CCN1CCC(O)(/C=C/c2ccc(C)cc2)C(C(=O)/C=C/c2ccc(C)cc2)C1 (stereo not drawn),11.2 µM (active),
COc1ccc(NS(=O)(=O)c2ccc(N3CCOCC3)c(NC(=O)/C=C/C(=O)O)c2)cc1,,5.91
Cc1ccccc1Cn1nc(C)c(NC(=O)c2cc(-c3ccc(F)cc3)on2)c1C,,-9.57
Cc1cc(C)cc(NC(=O)Cc2csc(C)n2)c1,,0

Structure (SMILES),Potency,"activity, negative = inhibition [%]"
O=C(NCCc1ccccc1)C(=O)NCC(c1ccco1)S(=O)(=O)c1ccccc1 (stereo not drawn),,5.98
Cn1c(C(=O)Nc2cccc(C(F)(F)F)c2)cc2c(=O)n3ccccc3nc21,,-8
CCOC(=O)N1CCC(NC(=O)c2cnn(-c3cccc(C)c3)c2C2CCN(C(=O)OC(C)(C)C)CC2)CC1,,-6.58
CCC(=O)N1c2ccccc2CC1C(=O)N1CCN(c2ccccc2F)CC1 (stereo not drawn),,-0.708
CN(C)CCNC(=O)c1ccc(Cl)c2cc3ccccc3nc12,3.55 µM (active),
Cc1ccc(C(=O)Nc2ccc(C(=O)O)cc2)cc1S(=O)(=O)Nc1ccccc1,,-13.1
Cc1ccc(CNC(=O)C2CCCN(S(C)(=O)=O)C2)cc1 (stereo not drawn),,3.69
CC(C)(CCl)C(=O)Nc1ccc(Sc2ccc(F)cc2)cc1,,0
Cc1ccc(S(=O)(=O)N2CCN(CC(=O)N/N=C/c3ccc(Br)s3)CC2)cc1,,0
CCOc1ccc(CCN2C(=S)N([C@@H](CC(C)C)CN3CCC[C@@H]3CN3C(=S)NC[C@@H]3Cc3ccc(O)cc3)C[C@@H]2CC(C)C)cc1,10 µM (active),
O=C(NCCCO)C(=O)Nc1c2c(nn1-c1ccc(F)cc1)CSC2,,4.69
COc1ccccc1CNC(=O)c1ccccc1NC(=O)c1nsc2ccccc12,,-0.608
ClC/C=C/C[n+]1ccccc1Cl,,-3.54
COC(=O)c1c(C)oc2ccc(N(C(=O)Oc3ccccc3)S(=O)(=O)c3ccccc3)cc12,,-0.887
COC(=O)c1cc(Oc2ccc(S(=O)(=O)N3CCOCC3)cc2[N+](=O)[O-])cc(C(=O)OC)c1,,-15.1
CC1CC(C)CN(CCOc2cccc3ccccc23)C1 (stereo not drawn),,-4.16
Cc1ccc(Cn2c(=O)n(CCCC(=O)NCc3ccccc3Cl)c(=O)c3ccccc32)cc1,,3.91
Cc1ccc(C=O)c([B-](F)(F)F)c1,,14.7
Cc1ccc(NC(=O)CSc2nc3ccccc3c3nc(CCn4cncc4C)nn23)cc1F,,50.7
CN(NC(=O)c1ccccc1F)c1nc(C(F)(F)F)nc2ccccc12,,-21.4
CCCN(CCC)CCNC(=O)c1cc2c(C)nc3ccccc3c2o1,,-30.9
Cn1nc(-c2ccccc2)c(-c2ccccc2)c(C(=O)Nc2ccc(S(N)(=O)=O)cc2)c1=O,,-0.749
